From PMC4336329 (PLoS ONE, 2015)
Hit rate of the full screen: of about 310,000 compounds, about 2,200 (0.71%) showed an effect of 50% or more. The effect is printed as a negative number. The sample holds strong results, similar compounds and a random draw of the others, so the mix is not that of the screen.

target: human ether-à-go-go-related gene (hERG) potassium channel (human, UniProt Q12809); assay: primary screen, population patch clamp on CHO cells stably expressing hERG; higher = less effect of the substance
Sequence (Q12809 whole entry, looked up): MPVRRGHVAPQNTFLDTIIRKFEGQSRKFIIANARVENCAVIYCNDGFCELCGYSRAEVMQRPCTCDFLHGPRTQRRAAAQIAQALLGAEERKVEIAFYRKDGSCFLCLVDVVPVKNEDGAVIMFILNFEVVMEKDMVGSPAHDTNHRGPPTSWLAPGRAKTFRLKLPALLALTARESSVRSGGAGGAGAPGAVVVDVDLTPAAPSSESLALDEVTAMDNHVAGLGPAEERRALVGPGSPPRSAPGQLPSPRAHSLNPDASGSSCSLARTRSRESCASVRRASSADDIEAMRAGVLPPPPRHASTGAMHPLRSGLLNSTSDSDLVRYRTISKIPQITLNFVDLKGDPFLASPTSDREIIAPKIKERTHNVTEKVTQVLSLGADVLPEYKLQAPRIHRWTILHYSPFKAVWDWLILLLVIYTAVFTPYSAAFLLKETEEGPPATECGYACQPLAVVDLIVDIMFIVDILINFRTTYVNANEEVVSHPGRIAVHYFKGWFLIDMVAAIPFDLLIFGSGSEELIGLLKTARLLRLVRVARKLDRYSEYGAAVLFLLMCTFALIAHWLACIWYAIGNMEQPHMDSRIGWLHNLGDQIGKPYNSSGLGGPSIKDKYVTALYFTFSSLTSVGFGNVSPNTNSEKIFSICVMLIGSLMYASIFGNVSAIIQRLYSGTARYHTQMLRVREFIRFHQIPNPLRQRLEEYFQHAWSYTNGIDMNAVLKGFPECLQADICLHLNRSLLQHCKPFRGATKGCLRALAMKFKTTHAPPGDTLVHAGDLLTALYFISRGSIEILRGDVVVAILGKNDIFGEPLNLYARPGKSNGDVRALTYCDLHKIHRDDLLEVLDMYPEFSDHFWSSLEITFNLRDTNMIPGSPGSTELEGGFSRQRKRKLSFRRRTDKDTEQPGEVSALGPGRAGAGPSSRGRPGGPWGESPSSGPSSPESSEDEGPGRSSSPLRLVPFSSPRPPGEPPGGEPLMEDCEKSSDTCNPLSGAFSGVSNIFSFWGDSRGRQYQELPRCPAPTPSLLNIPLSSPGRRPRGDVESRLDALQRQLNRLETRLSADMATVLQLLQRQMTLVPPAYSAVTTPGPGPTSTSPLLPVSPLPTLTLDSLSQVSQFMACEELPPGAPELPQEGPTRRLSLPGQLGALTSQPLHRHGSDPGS

Compound	hERG current change (%, negative = inhibition) at 1uM
COc1ccc(OCCN2CCOCC2)cc1	20.7%
CCN(CC(=O)NCCc1ccc(F)cc1)Cc1nc2ccccc2c(=O)[nH]1	1.66%
Cc1cc(N2CCN(S(=O)(=O)Cc3ccccc3)CC2)n2ncnc2n1	-11.4%
CC(=O)c1cccc(NC(=O)C(NC(C)C)c2ccccc2)c1 (centres unmarked)	10%
CCN1CCN(CCCN(Cc2ccco2)C(=S)Nc2ccc(Cl)cc2)CC1	-18.6%
Cc1ccc(C(=O)CSc2nnc(COc3ccc(C#N)cc3)n2-c2ccccc2)cc1	11.8%
CCOc1ccc(S(=O)(=O)N/N=C(\C)c2ccc(Cl)c(Cl)c2Cl)cc1	12.1%
CN(CC(=O)Nc1ccccc1Cl)C(=O)COC(=O)/C=C/c1ccc(C(F)(F)F)cc1	16.2%
Cl.Nc1cc(F)ccc1N1CCCCCC1	12.7%
O=C(O)c1cc(NC(=O)c2ccc3c(c2)C(=O)N(Cc2ccccc2)C3=O)cc(C(=O)O)c1	11.7%
CCC(=O)N1CCc2cc(S(=O)(=O)NC(C(=O)NCc3ccc(C)cc3)C(C)C)ccc21 (centres unmarked)	1.57%
COc1ccc(C[C@H]2CN3C(=NC[C@H]3Cc3ccccc3)N2CCNC(=O)c2ccc(C)c(Br)c2)cc1	-24.7%
COc1ccc(CCN2CC(C(=O)NCc3ccc(F)cc3)CC2=O)cc1OC (centres unmarked)	6.95%
CCCOc1cccc(C(=O)N(Cc2ccco2)C2CCS(=O)(=O)C2)c1 (centres unmarked)	3.56%
CCCn1c2ccccc2c2cnn(CC(=O)NCCN(CC)CC)c(=O)c21	-67%
Cn1cnnc1SCC(=O)OCN1C(=O)c2ccccc2C1=O	7.64%
O=C(CCc1nnc(CCc2ccccc2)o1)NC(c1cccnc1)C(F)(F)F (centres unmarked)	-0.569%
O=C(CN1CCN(C(=O)N2CCCCC2)CC1)Nc1ccc(F)cc1	-76.5%
CC1Sc2n(c3ccccc3[n+]2C)N=C1c1ccccc1.[Br-] (centres unmarked)	-16.8%
CN1CCN(c2ccc(Cl)cc2NC(=O)CC2OC(=O)c3ccccc32)CC1 (centres unmarked)	-61.2%
CCOC(=O)c1c(C)[nH]c(C(=O)C(C)OC(=O)c2ccc(NC(=O)CC#N)cc2)c1C (centres unmarked)	17.5%
CCOC(=O)c1[nH]c2ccc(F)cc2c1NC(=O)CN1CCc2cc(OC)c(OC)cc2C1	11.2%

Compound	hERG current change (%, negative = inhibition) at 1uM
CCOc1ccc(NC(=O)CN2CCN(CC(=O)Nc3ccc4c(c3)OCO4)CC2)cc1	-80.9%
Cc1cccn2c(=O)c3cc(C#N)c(=N)n(CCCN4CCOCC4)c3nc12	-78.1%
O=C(c1cc(F)ccc1F)N1CCC(N2CCC(C(=O)N3CCCC3)CC2)CC1	16.9%
Cc1cc(N2CCN(c3ccc(F)cc3)CC2)n2ncnc2n1	-14.8%
COc1ccc(NC(C)=[N+](C)CCNS(=O)(=O)c2ccc(Cl)cc2)cc1.[I-]	-59.5%
OC(COc1cccc2ccccc12)CN1CCCC1 (centres unmarked)	-1.17%
O=C(c1csc2c1CCCC2)N1CCN(c2ccc(F)cc2)CC1	2.84%
Cc1ccc(S(=O)(=O)NCc2ccc(C(=O)NCCCN3CCN(C)CC3)cc2)cc1	13.4%
COc1cccc(/C=N/NC(=O)NC23CC4CC(CC(C4)C2)C3)c1O	6.53%
Cl.c1ccc(CCCN2CCN(CCOC(c3ccccc3)c3ccccc3)CC2)cc1	-41.9%
CC1CC(C)CN(c2nc3c(c(=O)n(C)c(=O)n3C)n2C)C1 (centres unmarked)	11.1%
COCCCNC(=O)C(=O)Nc1cc2c3c(c1)CCN3C(=O)CC2	21.5%
O=C(NCCO)/C(=C\c1ccc(Br)cc1)NC(=O)c1cccs1	6.96%
CC(C)n1c(N)c(C#N)c2ccc([N+](=O)[O-])cc2c1=O	-6.91%
COc1ccc(C(c2sc3nc(C)nn3c2O)N2CCN(Cc3ccccc3)CC2)cc1OC (centres unmarked)	3.82%
CC(C)CC(=O)N1CCN(S(=O)(=O)c2ccccc2)CC1	8.07%
C=CCNC(=O)CSc1nnc(C(CC)N(C)C)n1C1CCCCC1 (centres unmarked)	8.12%
O=C1NN(c2ccc(Cl)c(Cl)c2)C(=O)/C1=C/c1ccc(-c2ccccc2C(=O)O)o1	13%
COc1ccc(/C=N/N2CCN(C3c4ccccc4-c4ccccc43)CC2)cc1OC	12.9%
CCC(NS(=O)(=O)c1cccs1)c1ccc(C)cc1 (centres unmarked)	8.69%
Cc1nonc1C1CCCN1C(=O)c1cc(COc2ccc(F)cc2Cl)on1 (centres unmarked)	8.74%
Cc1ccc(NC(=O)c2ccc(CSc3nnc(C)s3)cc2)c(C)c1	9.08%

Compound	hERG current change (%, negative = inhibition) at 1uM
O=S(=O)(c1ccccc1Cl)N1CCC(Cc2ccccc2)CC1	13.5%
O=C(CCN1CCN(C/C=C/c2ccccc2)CC1)Nc1ccccc1	-79%
CC1CC(C)CN(C(=S)Nc2ccc(OC(F)F)cc2)C1 (centres unmarked)	-45.1%
Cc1[nH]c(=O)[nH]c(=O)c1S(=O)(=O)N1CCC(C(=O)NC(C)c2ccccc2)CC1 (centres unmarked)	7.35%
COc1cccc(C2CCCN2Cc2nc(CC3CC3)no2)c1 (centres unmarked)	14.5%
COc1ccc2[nH]c(C)c(CCN(Cc3cccs3)C(=S)Nc3ccccc3)c2c1	6.37%
O=C(Nc1ccc(Oc2ccc(Cl)cc2)cc1)c1ncn[nH]1	2.59%
Cn1c(=O)cc(OCCCC(=O)Nc2ccc3c(c2)OCCO3)c2ccccc21	17.2%
O=C(CCCCCn1c(=O)[nH]c2ccccc2c1=O)NCCCN1CCN(c2ccccc2F)CC1	-84.6%
Cc1cc(N2CCCC2)ccc1C=C(C#N)C#N	1.28%
CNC(=O)C1=C(C)Nc2nc3ccccc3n2C1c1ccc(F)cc1 (centres unmarked)	7.95%
COc1ccc(C(=O)C2CCCN(Cc3cnc(N4CCOCC4)s3)C2)cc1F (centres unmarked)	-17.9%
COCCn1c(SCCN2CCCCC2)nc2ccccc2c1=O	-53.3%
c1ccc(CNc2c3ccccc3nc3ccccc23)cc1	-74.5%
Cc1cccc(OCC(=O)N2CCN(C(=O)c3ccc([N+](=O)[O-])cc3)CC2)c1	-38.8%
Oc1[nH]c2ccc(Br)cc2c1N=NC(=S)N1CCOCC1	17.6%
CCCSC1=C(C#N)C(c2ccc(Cl)cc2Cl)CC(=O)N1 (centres unmarked)	11.8%
O=C1CC(N2CCC(n3c(=O)[nH]c4ccccc43)CC2)C(=O)N1c1ccc(F)cc1 (centres unmarked)	7.15%
O=C(NCCc1ccccc1)/C(=C\c1cccc([N+](=O)[O-])c1)NC(=O)c1ccco1	-50.6%
Cc1ccc(C(=O)N/C(=C\c2cccs2)C(=O)NCCCn2ccnc2)cc1	-66%
Cc1ccc2cc(CN(CC3CCCO3)C(=S)Nc3ccccc3)c(=O)[nH]c2c1C (centres unmarked)	13.3%
Fc1ccc(NCc2ccccc2F)cc1Cl	-76.5%

Compound	hERG current change (%, negative = inhibition) at 1uM
O/N=C(\COc1ccccc1O)c1ccccc1	-0.796%
O=C(c1ccco1)N1CCN(Cc2nnc(-c3cccc(Br)c3)o2)CC1	-51.6%
N=c1c(C(=O)NCCc2ccccc2)cc2c(=O)n3ccccc3nc2n1CC1CCCO1 (centres unmarked)	-93.8%
CCn1c(N)[n+](CC(=O)Nc2ccc(SC(F)F)cc2)c2ccccc21.[Cl-]	-63.1%
Cn1c(CCN2CCCCC2)nc2cc(NC(=O)COc3ccccc3)ccc21	-51.9%
COc1ccc(C(=O)NC2CC3CCCC(C2)N3Cc2ccccc2)cc1 (centres unmarked)	-15.7%
C/C(=N\Nc1nc2ccccc2[nH]1)c1ccc(C)o1	8.2%
CN(C)CCNC(=O)/C(=C/c1ccc(-c2ccc(Cl)cc2)o1)NC(=O)c1ccccc1	-82%
COc1ccc(N2CCN(CCC(N)=O)CC2)cc1	14.6%
Cc1cccc(OCC(=O)Nc2ccc(S(=O)(=O)Nc3ccccn3)cc2)c1	17.3%
Cn1c(=O)[nH]c(=O)c2c1nc(SCCN1CCOCC1)n2CCCc1ccccc1	-6.15%
O=Cc1cn(CC(=O)Nc2ccccc2)c2ccccc12	6.4%
O=S(=O)(CCc1nnc(-c2ccc(Br)cc2)o1)c1ccc(Cl)cc1	6.04%
COc1ccc(N(CC(=O)NC2CC3CCC2C3)S(=O)(=O)c2ccc(C)c([N+](=O)[O-])c2)cc1 (centres unmarked)	10.2%
S=C(Nc1ccc2snnc2c1)N1CCN(c2ccccn2)CC1	10%
COc1ccc(N2CCN(C(=O)CN3C(=O)C4CC=CCC4C3=O)CC2)cc1 (centres unmarked)	15.7%
COc1ccccc1-n1c(-c2ccccc2)c[n+]2c1CCc1ccccc1-2.[Br-]	-34.7%
Cc1[nH]n(-c2ccc([N+](=O)[O-])cc2)c(=O)c1C=NCCN1CCN(C(=O)c2ccccc2F)CC1	-34.2%
CCOC(=O)C1CCN(CC(O)COc2ccc(C(C)(C)C)cc2)CC1.Cl (centres unmarked)	-53.2%
N#Cc1nc(COc2ccc(Cl)cc2)oc1N1CCN(Cc2ccccc2)CC1	10.2%
